PubChem BioAssay (NCATS)
Results filed as inconclusive are left out. The source made the active and inactive calls. The call rests on the fitted dose curve; in most records, active means well fitted inhibition curve with a large enough effect; inconclusive means small, poorly fitted or top-dose-only effect; inactive means flat fitted curve, though single readings scatter.

Key:
Test in all cases: qHTS profiling for inhibitors of Plasmodium falciparum proliferation (AID 504749); further: nearly all actives have a fitted effect of over 60% in size
Details in all cases: P. falciparum in erythrocytes, SYBR Green DNA, 72 h; series mostly up to 28.7 µM
CP260 = tested on: CP260
Method in brief: (§1)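 Infected RBCs, 0.3% parasitemia/2.5% Hct final; cpd 72 h, 37 C, 5% CO2; lysis buffer with saponin/triton/SYBR Green I, o/n RT dark; FI 485/535; norm. to artemisinin (0.29 uM) and DMSO.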

CP262 = tested on: CP262
Method in brief: as §1

CP265 = tested on: CP265
Method in brief: as §1

CP266 = tested on: CP266
Method in brief: as §1

CP268 = tested on: CP268
Method in brief: as §1

CP269 = tested on: CP269
Method in brief: as §1

CP286 = tested on: CP286
Method in brief: as §1

CP291 = tested on: CP291
Method in brief: as §1

CP297 = tested on: CP297
Method in brief: as §1

CP305 = tested on: CP305
Method in brief: as §1

CP315 = tested on: CP315
Method in brief: as §1

CP325 = tested on: CP325
Method in brief: as §1

CP329 = tested on: CP329
Method in brief: as §1

CP335 = tested on: CP335
Method in brief: as §1

DFO2036 = tested on: DFO2036
Method in brief: as §1

DIV14 = tested on: DIV14
Method in brief: as §1

DIV17 = tested on: DIV17
Method in brief: as §1

DIV30 = tested on: DIV30
Method in brief: as §1

Dd2 = tested on: Dd2
Method in brief: as §1

ECU = tested on: ECU
Method in brief: as §1

Measured: Potency
Potency means the concentration at half of the fitted maximal effect.

NC(=O)NC(=O)Cc1ccccc1
inactive: all assays above

O=C(O)CC(O)C(=O)O (stereo not drawn)
inactive: all assays above

CCn1cc(C(=O)O)c(=O)c2cnc(N3CCNCC3)nc21
inactive: all assays above

COc1ccc(Cl)cc1C(=O)NCCc1ccc(S(=O)(=O)NC(=O)NC2CCCCC2)cc1
not listed: ECU
inactive: all other assays above

CCCCCCCCCCCCOS(=O)(=O)O
inactive: all assays above

Nc1ccc(S(=O)(=O)Nc2ccccc2)cc1
inactive: all assays above

CCCCc1ncc(/C=C(\Cc2cccs2)C(=O)O)n1Cc1ccc(C(=O)O)cc1
inactive: all assays above

Cc1cc(CC(=O)O)n(C)c1C(=O)c1ccc(Cl)cc1
inactive: all assays above

Cc1cccc(C)c1NC(=O)CN(CC(=O)O)CC(=O)O
inactive: all assays above

COc1ccccc1O
inactive: all assays above

NCCNCCNCCNCCN
inactive: all assays above

COc1cc2[nH]c(=O)[nH]c(=O)c2cc1OC
inactive: all assays above

CCOC(=O)c1ccc(O)cc1
inactive: all assays above

CC(=O)Nc1ccc(/C=N/NC(N)=S)cc1
inactive: all assays above

CCOc1ccc2ccccc2c1C(=O)N[C@@H]1C(=O)N2[C@@H]1SC(C)(C)[C@@H]2C(=O)O
inactive: all assays above

CCC(=O)c1ccc(O)cc1
inactive: all assays above

CCC(=O)Nc1ccc(O)cc1
inactive: all assays above

Cc1c(Cl)cccc1Nc1ccccc1C(=O)O
inactive: all assays above

Nc1ccc(S(=O)(=O)Nc2nccs2)cc1
inactive: all assays above

CC(=O)Oc1ccc(C2(c3ccc(OC(C)=O)cc3)C(=O)Nc3ccccc32)cc1
inactive: all assays above

CCCCC(CC)COC(=O)c1ccccc1O (stereo not drawn)
inactive: all assays above

CC12CCC(CC1)C(C)(C)O2
inactive: all assays above

O=Cc1ccccc1C=O
inactive: all assays above

CCCCOc1cc(C(=O)OCCN(CC)CC)ccc1N
inactive: all assays above

CCCCOC(=O)c1ccc(O)cc1
inactive: all assays above

CC(=O)CCC(=O)O
inactive: all assays above

COc1ccc2c(c1)C(=O)N(CCc1ccc(S(=O)(=O)NC(=O)NC3CCCCC3)cc1)C(=O)C2(C)C
inactive: all assays above

CCOC(=O)[C@H](CCc1ccccc1)N[C@@H](C)C(=O)N1C(=O)N(C)C[C@H]1C(=O)O
inactive: all assays above

[O-][n+]1cccc(CO)c1
inactive: all assays above

O=c1cc[nH]c(=O)[nH]1
inactive: all assays above

O=C1O[C@H]([C@@H](O)CO)C(O)=C1O
not listed: ECU
inactive: all other assays above

COc1ccc(S(=O)(=O)Nc2nnc(CC(C)C)s2)cc1
inactive: all assays above

NC(=O)NNc1ccccc1
inactive: all assays above

C[C@H](N)[C@H](O)c1cccc(O)c1
inactive: all assays above

Oc1cccc(O)c1
inactive: all assays above

O=C1OC(OC(=O)c2cccnc2Nc2cccc(C(F)(F)F)c2)c2ccccc21 (stereo not drawn)
inactive: all assays above

COc1cc(C(=O)N2CCOCC2)cc(OC)c1OC
inactive: all assays above

NS(=O)(=O)c1cc2c(cc1Cl)NC(CSCc1ccccc1)=NS2(=O)=O
inactive: all assays above

CC1(C)[C@@H]2CC[C@@]1(C)C(=O)C2
inactive: all assays above

Oc1cn2c(n1)Nc1ccc(Cl)c(Cl)c1C2
inactive: all assays above

CCN(CC)CCSC(=O)C(c1ccccc1)c1ccccc1
inactive: all assays above

O=C(O)CN1C(=O)c2cccc3cccc(c23)C1=O
inactive: all assays above

O=c1[nH]c(=O)c2[nH]c(=O)[nH]c2[nH]1
inactive: all assays above

N[C@@H](CSCCCO)C(=O)O
inactive: all assays above

CCCCCCCCCCCCCCCC(=O)NCCO
inactive: all assays above

Cc1ncc(COP(=O)(O)O)c(C=O)c1O
inactive: all assays above

CC(O)COc1ccccc1 (stereo not drawn)
inactive: all assays above

O=C(O)COc1nn(Cc2ccccc2)c2ccccc12
inactive: all assays above

CC(=O)NC(Cc1ccccc1)C(=O)O (stereo not drawn)
inactive: all assays above

Cc1cc(O)cc2c1O[C@](C)(CCC[C@H](C)CCC[C@H](C)CCCC(C)C)CC2
inactive: all assays above

COc1cc(C)c(Cc2cnc(N)nc2N)cc1OC
active: ECU 5.01 µM
inactive: all other assays above

Cc1cccc(Nc2cc(Cl)nc(SCC(=O)O)n2)c1C
inactive: all assays above

O=C(Oc1ccccc1C(=O)O)c1ccccc1O
inactive: all assays above

C[C@@H]1CN(c2c(F)c(F)c3c(=O)c(C(=O)O)cn(C4CC4)c3c2F)C[C@H](C)N1
inactive: all assays above

CC(C)(C)NCC(O)COc1ccc(NC(=O)NC2CCCCC2)cc1 (stereo not drawn)
inactive: all assays above

CCN(CC)CCNC(=O)c1cc(Cl)c(N)cc1OC
inactive: all assays above

OCC(O)CN1CCN(c2ccccc2)CC1 (stereo not drawn)
inactive: all assays above

O=S(=O)(O)NC1CCCCC1
inactive: all assays above
